High-throughput results: PubChem, National Center for Advancing Translational Sciences (NCATS)
IMPase Li cell: IMPase inhibition in cells with lithium potentiation; 0.35% of 210,000 active; CHO-M1 cells, IP1 TR-FRET (IP-One), carbachol + lithium; Potency, µM (top dose mostly 59.4 µM), actives largely listed as inhibitors;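 further: IP1 builds up when IMPase is blocked and the TR-FRET signal falls; nearly all actives have a fitted effect of over 50% in size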
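Test compounds were applied to CHO-M1 cells previously cultured for 16–30 h at 2000 per well. A small lithium amount accompanied them; after 30 min at 37C, IP1 was quantified by TR-FRET.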
ALDH1A1 inh: inhibitors of human aldehyde dehydrogenase 1A1; P00352; Purified ALDH1A1, NADH fluorescence, propionaldehyde substrate; Potency, µM (series often up to 75.3 µM), actives largely listed as inhibitors; 7.3% of 220,000 active; AID 1030; active means well fitted inhibition curve with a large enough effect, not every such curve was filed as active; inconclusive means small, poorly fitted or top-dose-only effect, or another doubt; inactive means no such curve, though single readings can be large or run the other way
KinaseGlo FLuc: Kinase-Glo luciferase inhibition (counter-screen); Q27757; Kinase-Glo luciferase, ATP luminescence, 8 min; Potency, µM (series often up to 38.3 µM), most hits filed as inhibitors; 0.28% of 200,000 active; further: nearly all actives have a fitted effect of over 60% in size
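Inhibition of Kinase-Glo luciferase light generation was assessed at 10 uM ATP in pH 7.2 imidazole buffer, with luminescence measured after eight minutes at ambient temperature.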
LMNA splice mod: modulators of lamin A splicing | HeLa LMNA splicing GFP/RFP minigene ratio, 48 h | Potency, µM (highest dose often 46.1 µM), usual class: inhibitors | 0.01% of 200,000 active; active means well fitted inhibition curve with a large enough effect in the signal ratio, with a control signal flat, not every such curve was filed as active; inconclusive means small, poorly fitted or top-dose-only effect, or effect the other way, or a change in a side signal; the % refers to the signal ratio
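S3 HeLa cells stably expressing lamin A-EGFP splicing minigene plus DsRed2, 600 cells/well, 48 h compound exposure at 37C. Laser-scanning cytometry; analysed as GFP (500-530 nm)/RFP (575-640 nm) total intensity ratio; 0.5% DMSO vehicle.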
HPGD block: inhibitors of human 15-hydroxyprostaglandin dehydrogenase (HPGD) | purified HPGD, NADH fluorescence kinetic, PGE2 substrate | Potency, µM, hits mostly inhibitors | 4.3% of 150,000 active; active means well fitted inhibition curve with a large enough effect, not every such curve was filed as active; inconclusive means small, poorly fitted or top-dose-only effect, or another doubt; inactive means no such curve, though single readings can be large or run the other way
Target sequence (P15428 whole entry, looked up): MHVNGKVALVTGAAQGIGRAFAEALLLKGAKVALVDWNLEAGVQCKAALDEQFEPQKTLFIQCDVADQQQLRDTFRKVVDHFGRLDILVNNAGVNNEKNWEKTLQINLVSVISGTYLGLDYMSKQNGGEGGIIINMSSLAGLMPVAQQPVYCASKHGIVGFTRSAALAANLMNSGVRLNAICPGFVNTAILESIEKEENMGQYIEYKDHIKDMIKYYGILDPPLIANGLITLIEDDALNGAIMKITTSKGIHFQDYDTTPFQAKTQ
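20 nM HPGD preincubated 15 min at room temperature with compound in 50 mM Tris-HCl pH 8, 0.01% Tween 20. Started with 1 mM NAD+ and 30 uM prostaglandin E2; NADH fluorescence (360/450 nm) read 5 times over 30-s intervals, last minus first.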
Hits are given with their value; . = inactive; ? = inconclusive; / = not tested or not shown; [ ] = dose if it differs, or a comment. A selection: hits, their analogues and other compounds. The true share with any hit is near 9%. Unless noted, the call rests on the fitted dose curve; in most records, active means well fitted curve in the direction sought with a large enough effect; inconclusive means small, poorly fitted or top-dose-only effect, or another doubt; inactive means no such curve, though single readings can be large; an effect the other way counts as inactive or inconclusive.

SMILES	IMPase Li cell	ALDH1A1 inh	KinaseGlo FLuc	LMNA splice mod	HPGD block
O=C(/C=C/c1ccco1)Nc1cc(Cl)ccc1C(=O)O	.	?	.	.	31.6µM
FC(F)(F)c1cnc(-c2cnc(-c3ccncc3)nc2)c(Cl)c1	.	17.8µM	.	.[9.22 µM]	/
COc1ccc(CN2CCCC(C(=O)N3CCCC3)C2)cc1 (stereo not drawn)	.	.	.	.	.
CN(C)c1ccc(-c2nnn(CC(=O)Nc3ccccc3N3CCOCC3)n2)cc1	.	?	.	?	?
Clc1cccc(-c2ccc(CNCCCN3CCOCC3)o2)c1	.	28.2µM	.	/	/
Cc1ccc(N2CCN(C(=S)Nc3ccccc3)CC2)cc1	.	.	.	/	/
O=c1cnc2cnc(Nc3ccccc3)nc2n1CCc1ccccc1	.	?	/	?	/
O=C(NCC(=O)N(Cc1cccs1)C(C(=O)NC1CCCC1)c1ccncc1)c1ccco1 (stereo not drawn)	.	7.94µM	.	.	.
Cc1ccc(-n2c(SCC(=O)Nc3cc(C)on3)nc3ccccc3c2=O)cc1	.	.	.	.	.
Nc1nc(SCc2ccccc2)[nH]c(=O)c1-c1ccccc1	.	14µM	.	.	.
CCn1c(SCC(=O)N=Nc2c(O)[nH]c3ccccc23)nc2ccccc21	.	6.3µM	.	?	.
CCOc1ccc2nc(/N=C/c3c(C)[nH]n(-c4ccccc4)c3=O)sc2c1	.	?	?	.	.
COc1ccccc1C(=O)NC(=S)Nc1cc(C(=O)O)ccc1C	.	14µM	.	/	/
O=CN(Cc1ccco1)C1(C(=O)NC2CCCCC2)CCCCC1	.	14µM	.	.	.
CCC(C)C(NC(=O)C1CCC(C)CC1)C(=O)NC1CCN(Cc2ccccc2)CC1 (stereo not drawn)	.	.	/	/	/
COc1ccc(C(=O)NCC(=O)OCC(=O)NCc2cccs2)cc1	.	?	.	.	/
Cc1ccc2c(C)c(C(=O)N3CCC(c4nc5ccccc5s4)CC3)oc2c1C	/	/	/	.	/
CSCCC(NC(=O)c1ccccc1C)C(=O)O (stereo not drawn)	.	.	.	.	/
COC(=O)c1[nH]nc2c1C(=O)N(Cc1ccccc1)C2=O	.	?	.	?	10µM
CCc1ccc(OC)c(-c2csc(N)n2)c1	.	.	.	.	/
Cc1cnc(C(=O)Nc2ccc(C(=O)N(C)C3CCCCC3)cc2)cn1	.	.	.	.	13µM
COc1ccc2c(c1OC)OCC(c1ccc(OC)c(OC)c1OC)C2 (stereo not drawn)	.	.	.	.	.
Cc1nc2ccc(C(=O)N3c4ccccc4CC3C)cc2s1 (stereo not drawn)	.	.	.	.	/
Cc1sc(NC(=O)C2CC(Cl)=CCC2C(=O)O)c(C#N)c1C (stereo not drawn)	.	.	.	/	/
O=C(c1cccnc1)N1CCc2ccccc2C1	.	.	.	.	32µM
SMILES	IMPase Li cell	ALDH1A1 inh	KinaseGlo FLuc	LMNA splice mod	HPGD block
Cc1c(C2C(C#N)=C(N)N(c3ccccc3C#N)C3=C2C(=O)CCC3)cnn1C (stereo not drawn)	.	.	.	.	.
COc1ccccc1N1CCN(C(=O)CSc2nnc(NC(=O)C(C)C)s2)CC1	.	8.91µM	.	?	/
Cc1ccc(-c2nn(-c3ccccc3)cc2CNCc2ccccc2)cc1	.	22µM	.	?	/
COc1ccc(Oc2cnn(-c3ccccc3)c(=O)c2Br)cc1	?	25µM	.	/	/
O=C(CSc1ccncc1)Nc1ccc(S(=O)(=O)Nc2nccs2)cc1	.	10µM	.	.	/
Cn1c(SCC(=O)c2cc(Cl)c(Cl)s2)nnc1-c1ccco1	/	28.2µM	/	/	/
CN1CCN(NC(=O)CN2C(=O)/C(=C/c3ccccc3Cl)SC2=S)CC1	.	?	.	.	12.6µM
Cn1cccc1C1C(C#N)=C(N)OC2=C1C(=O)CC(C)(C)C2 (stereo not drawn)	.	.	.	/	/
COc1ccc(C2C(C#N)=C(N)SC(N)=C2C#N)cc1OC	.	28µM	.	.	16µM
Cc1nnc2n(Cc3ccccc3)c(=O)c3c4c(sc3n12)COC(C)(C)C4	.	13µM	.	.	16µM
N#CC1=C(SCC(=O)Nc2ccc(C(=O)O)cc2)NC(=O)CC1c1ccco1 (stereo not drawn)	/	12.6µM	/	.	/
O=C(O)C1CCCCN1S(=O)(=O)c1ccc(Cl)s1 (stereo not drawn)	.	15.8µM	.	.	.
O=C(COC(=O)c1ccc(O)cc1)Nc1ccc(Cl)cc1	.	8.91µM	.	/	/
C=CCNS(=O)(=O)c1ccc(N2C(=O)c3ccccc3C2=O)cc1	.	.	.	.	/
COc1ccc(CNC(=O)C(=O)NC2CCC(C)CC2)cc1 (stereo not drawn)	.	.	.	/	/
C=CCn1c(C)cc(C(=O)COc2ccc(C)nc2[N+](=O)[O-])c1C	.	?	.	?	.
O=C(O)CC/C(=C\c1ccc(Cl)c([N+](=O)[O-])c1)c1nc2ccccc2s1	.	?	.	.	.
COc1ccc(N2CSC3=C(C#N)C(c4cccs4)CC(=O)N3C2)cc1 (stereo not drawn)	13µM	2µM	.	.	7.1µM
S=c1[nH]nc(-c2cccc(Br)c2)o1	10µM	6.3µM	.	.	.
O=C(N/N=C/C(Cl)=C/c1ccc([N+](=O)[O-])cc1)C(=O)Nc1cccc(C(=O)O)c1	/	.	/	/	/
COc1ccccc1N1CCN(CC(=O)Nc2ccc(C)c(F)c2)CC1	.	14µM	.	?	.
O=C(c1ccncc1)N1CCC[C@@]2(CCN(Cc3ccccc3)C2)C1	.	.	.	/	.
CCOC(=O)c1c(C)[nH]c(C(=O)N/N=C\c2ccccc2Cl)c1C	.	.	.	?	.
Cc1ccc(N(Cc2ccccc2)Cc2ccccc2)cc1	.	.[13.5 µM]	.[7.66 µM]	/	.
CCCCC/C=C\C\C=C/C=C/C=C/[C@@H](SC[C@H](N)C(=O)O)[C@@H](O)CCCC(=O)O	.	.	/	/	/
SMILES	IMPase Li cell	ALDH1A1 inh	KinaseGlo FLuc	LMNA splice mod	HPGD block
O=C(NCC(=O)N(Cc1ccccc1)C(C(=O)NC1CCCC1)c1ccco1)c1ccco1 (stereo not drawn)	.	?	.	.	.
O=C(CSCc1ccccc1)NNC(=S)Nc1cccc(Cl)c1Cl	.	3.5µM	.	.	.
COc1ccc(Br)cc1CN(C)CC(=O)Nc1c(Cl)cccc1Cl	.	.	.	?	16µM
CN(C)c1ccc(/C=N\NC(=O)c2csnn2)cc1	.	1µM	?	.	.
O=C1CCCC(O)=C1C(C#Cc1ccccc1)C1=C(O)CCCC1=O	.	6.3µM	.	?	4µM
CCC(=O)CC(NC(=O)OC)c1ccccc1 (stereo not drawn)	/	.[13.5 µM]	/	/	/
CC(C)n1c(SCC(N)=O)nc2c1c(=O)[nH]c(=O)n2C	.	22.4µM	.	.	?
